CRFBP-R2 agonist = CRF-BP/CRF-R2 complex agonism; actives 0.46% (n = 350,000); activation, % at 13.2 µM; AID 588473; HEK293 CRF-R2/CRF-BP, calcium dye fluorescence (FLIPR); percent of saturating CRF peptide response;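 active = activation of at least 50%, plus an integration ratio under a set limit after plate pattern correction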
CRFR2-BP antag = antagonists of CRF-binding protein/CRF-R2 receptor complex. inhibition, % at 11.8 µM. HEK293 CRF-R2/CRF-BP, CRF-induced calcium fluorescence. actives 0.59% (n = 350,000);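 active = inhibition of the ligand-induced calcium signal above about 50% at the single tested concentration, limit read from the data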
TPT1 inh = blocks Candida albicans tRNA 2'-phosphotransferase; recombinant caTPT1, FP RNA substrate dephosphorylation; inhibition, % at 5 µM; actives 0.81% (n = 300,000);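 active = inhibition above the mean of all tested compounds plus 3 SD, set per screening campaign, cut at about 24% in these data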
IDE act = activators of human insulin-degrading enzyme in cells; HEK cells, FAbeta-B cleavage, fluorescence polarization; 0% vehicle, 100% cell-free pure enzyme wells; P14735; activation, % at 5.96 µM; actives 0.073% (n = 340,000);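 active = activation above the mean of all tested compounds plus 3 SD, set per screening campaign, cut at about 17% in these data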
Target sequence (P14735 whole entry, looked up): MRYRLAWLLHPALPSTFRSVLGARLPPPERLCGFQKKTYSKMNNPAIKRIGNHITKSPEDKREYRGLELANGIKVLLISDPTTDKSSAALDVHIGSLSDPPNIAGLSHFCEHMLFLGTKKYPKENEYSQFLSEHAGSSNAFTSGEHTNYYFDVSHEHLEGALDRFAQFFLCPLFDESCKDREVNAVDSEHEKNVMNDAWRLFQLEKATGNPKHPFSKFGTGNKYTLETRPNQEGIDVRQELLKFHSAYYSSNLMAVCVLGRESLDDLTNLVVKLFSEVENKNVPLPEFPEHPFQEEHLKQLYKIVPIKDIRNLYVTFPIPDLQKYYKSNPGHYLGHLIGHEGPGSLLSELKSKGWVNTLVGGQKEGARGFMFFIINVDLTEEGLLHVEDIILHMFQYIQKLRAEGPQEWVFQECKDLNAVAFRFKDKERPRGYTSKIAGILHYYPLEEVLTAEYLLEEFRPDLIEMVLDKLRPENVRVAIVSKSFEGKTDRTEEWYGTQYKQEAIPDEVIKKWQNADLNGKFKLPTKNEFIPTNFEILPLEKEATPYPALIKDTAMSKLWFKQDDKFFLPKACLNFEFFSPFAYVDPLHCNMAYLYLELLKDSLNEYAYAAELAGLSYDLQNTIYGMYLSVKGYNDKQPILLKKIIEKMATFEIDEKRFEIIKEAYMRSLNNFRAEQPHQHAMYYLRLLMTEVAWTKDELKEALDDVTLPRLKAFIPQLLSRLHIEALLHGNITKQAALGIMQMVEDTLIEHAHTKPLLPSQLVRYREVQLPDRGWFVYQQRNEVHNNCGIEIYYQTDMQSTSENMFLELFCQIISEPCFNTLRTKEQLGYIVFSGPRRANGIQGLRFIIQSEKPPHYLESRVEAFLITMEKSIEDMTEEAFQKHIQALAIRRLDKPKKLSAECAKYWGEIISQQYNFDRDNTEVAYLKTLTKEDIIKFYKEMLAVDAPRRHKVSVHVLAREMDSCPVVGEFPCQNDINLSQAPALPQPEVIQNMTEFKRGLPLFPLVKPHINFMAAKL
IDE cell inh = cellular human IDE inhibition; P14735; inhibition, % at 5.59 µM; actives 0.41% (n = 320,000); HEK cells, FAbetaB cleavage, fluorescence polarization;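 active = percent inhibition above the average of all tested compounds plus 3 SD, set per screening campaign, cut at about 16% in these data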;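 note: IDE supplied by intact live HEK cells; FP after avidin binding of uncleaved biotin substrate so inhibition keeps polarization high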
Myeloid diff MLP = compounds promoting myeloid differentiation; ER-HoxA9 myeloid progenitors, lysozyme-GFP differentiation, flow cytometry; calls only at 10 µM; actives 1% (n = 360,000); AID 624256;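 active = normalized GFP-positive differentiation at or above the plate's own cutoff, the solvent-only control mean plus 3 SD; inconclusive = no clear call, values can overlap the other calls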;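 note: cells exposed to compound for four days before flow analysis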
Myeloid diff = compounds promoting myeloid differentiation; AID 651706; calls only; ER-HoxA9 myeloid progenitors, GFP/Mac1 double-positive flow; shares compounds with Myeloid diff MLP; actives 2% (n = 2,300);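 active = share of green or green-and-red cells above 9 and 9% in run 1 or 4 and 3% in run 2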
GFP autofluor = counter-screen for myeloid differentiation promoters: compound fluorescence. fluorescence response, % (concentration not given with the values). shares compounds with Myeloid diff MLP. actives 7.4% (n = 2,300). ER-HoxA9 myeloid progenitors, no estrogen, GFP autofluorescence flow cytometry; vehicle wells 0%, positive control 100%;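 active = over 5% cells positive for green fluorescent reporter, or over 2% positive for both it and APC stain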
Of the large screens only hits and unclear results are named; the others gave an inactive call (follow-up assays come after a bar, where shown). Sampled rows, rich in hits. Any-hit rate of the full collection: about 2.6%.

COc1ccc(C(=O)Nc2ccnn2C2CCN(C(=O)c3cc(C)on3)CC2)cc1	none
COc1ccc(CC(NC(C)=O)C(=O)NC2CCN(C(=O)c3cnccn3)CC2)cc1 (stereo not given)	none | Myeloid diff inactive | GFP autofluor inactive
Cc1cccc(-n2c(=S)[nH]c3sc4c(c3c2=O)CCc2ccccc2-4)c1	none (no result: TPT1 inh, IDE cell inh)
O=C(COC(=O)C(Cc1ccccc1)NC(=O)c1cccs1)NCc1ccccc1 (stereo not given)	none (no result: TPT1 inh)
Cc1ccc(-n2c(O)c(C=Nc3ccccc3-c3n[nH]c(=S)[nH]c3=O)c3ccccc3c2=O)cc1C	none (no result: TPT1 inh, IDE cell inh) | Myeloid diff inactive | GFP autofluor inactive
CCCCc1ccc(NC2=NCC(=O)N2CCc2ccccc2)cc1	none
Cc1ccc2c(c1)-n1c(nc3cc(Cl)ccc3c1=O)C(CC(C)C)NC2=O (stereo not given)	none (no result: CRFBP-R2 agonist, CRFR2-BP antag, TPT1 inh, IDE act, Myeloid diff MLP)
COc1ccccc1-c1nc(-c2ccc(C)nc2OC)no1	none
COc1ccc(N2CCN(S(=O)(=O)CCNC(=O)C3CCCCC3)CC2)cc1	none
Cc1ccc(NC(=O)CSC2=C(C#N)C(c3ccco3)C3=C(CC(C)(C)CC3=O)N2)cc1 (stereo not given)	none
COc1ccc(CNC(=O)Nc2nc(C(N)c3ccccc3)cs2)cc1 (stereo not given)	none (no result: CRFBP-R2 agonist, CRFR2-BP antag, TPT1 inh, IDE act, IDE cell inh)
CC(C)C[C@H](NC(=O)c1nc[nH]c1C(=O)N(C)Cc1ccccc1)C(=O)OC(C)(C)C	none
CCCCN(C)C1=Nc2cccc3cccc1c23	Myeloid diff MLP active | Myeloid diff inactive | GFP autofluor inactive
O=C(CSc1nnnn1-c1ccc(F)cc1)Nc1ccc(N2CCOCC2)c(Cl)c1	Myeloid diff MLP active | Myeloid diff inactive | GFP autofluor inactive
Cc1cccc(-n2c(CNC(=O)COc3ccccc3)nnc2SCC(=O)Nc2nccs2)c1	none | Myeloid diff inactive | GFP autofluor 5.4
COc1ccc(NC(=O)C2CCC(=O)N2)cc1 (stereo not given)	none | Myeloid diff inactive | GFP autofluor inactive
Cc1ccc(S(=O)(=O)N2C[C@H]3C(=O)C[C@@H](c4ccccc4)N(S(=O)(=O)c4ccccc4[N+](=O)[O-])[C@H]3C[C@H]2c2ccccc2)cc1	Myeloid diff MLP active (no result: CRFBP-R2 agonist, CRFR2-BP antag, TPT1 inh, IDE act, IDE cell inh) | Myeloid diff inactive | GFP autofluor inactive
COc1ccc(NC(=O)c2cccnc2)c(OC)c1	Myeloid diff MLP active | Myeloid diff inactive | GFP autofluor inactive
O=C(C1CCC(CNS(=O)(=O)c2cccs2)CC1)N1CCCCC1 (stereo not given)	none
O=C(CN1C(=O)NC2(CCc3ccccc3C2)C1=O)NCc1ccco1 (stereo not given)	none | Myeloid diff inactive | GFP autofluor inactive
COc1ccc(OC)c(C=NNC(=O)c2ccccc2NS(=O)(=O)c2cccs2)c1	Myeloid diff MLP active (no result: TPT1 inh) | Myeloid diff inactive | GFP autofluor inactive
O=C(Nc1sc2c(c1C(=O)NCC1CCCO1)CCCC2)c1cccs1 (stereo not given)	none | Myeloid diff inactive | GFP autofluor inactive
CN(CC1COc2ccccc2O1)C(=O)CCNS(=O)(=O)c1ccc(F)c(Cl)c1 (stereo not given)	none (no result: TPT1 inh, IDE act, IDE cell inh)
COC(=O)CCCC(=O)OC	none (no result: TPT1 inh)
CCC(C)NC(=S)Nc1ccc2nc(N3CCN(CC)CC3)cc(C)c2c1 (stereo not given)	Myeloid diff MLP active | Myeloid diff inactive | GFP autofluor inactive
Cc1cc(C)n2nc(C(=O)OCC(=O)N3C(C)CCCC3C)nc2n1 (stereo not given)	none
CN(Cc1ccccc1)CC(O)COc1ccc(CNCCc2cccnc2)cc1 (stereo not given)	none
Cc1[nH]c2ccccc2c1-c1nc2ccccc2[nH]1	Myeloid diff MLP active | Myeloid diff inactive | GFP autofluor inactive
O=C1NC(=S)NC1=Cc1ccc(O)cc1	none (no result: TPT1 inh, IDE cell inh)
Cc1c(N2CCCCC2)[nH]c2ccccc12	none (no result: TPT1 inh, IDE act, IDE cell inh)
Clc1ccc(-n2cc(-c3ccc(Br)cc3)[n+]3c2CCCCC3)cc1	none
O=[N+]([O-])c1ccc(Sc2nnnn2-c2ccccc2)c(Cl)c1	Myeloid diff MLP active | Myeloid diff inactive | GFP autofluor inactive
CCOC(=O)c1oc2ccc(CNCCO)c(Cl)c2c1C	none
CC(C)(C)c1nnc(NC(=O)Nc2ccc(Cl)cc2)s1	Myeloid diff MLP active | Myeloid diff inactive | GFP autofluor inactive
COC(=O)c1c(NC(=O)C2(C)Cc3ccccc3C(=O)O2)sc2c1CCCC2 (stereo not given)	Myeloid diff MLP active | Myeloid diff inactive | GFP autofluor inactive
CC(=O)Nn1cc2c(c1-c1ccccc1)c(=O)n(C)c(=O)n2C	none
COC(=O)CSc1nnc(-c2ccc(S(=O)(=O)N3CCCCC3)cc2)o1	Myeloid diff MLP active | Myeloid diff inactive | GFP autofluor inactive
O=S(Cc1ccccc1)CC(O)(c1ccccc1)c1ccccc1 (stereo not given)	none
O=C(Nc1ncc([N+](=O)[O-])s1)c1ccc2c(c1)OCO2	none
Cc1ccc(NC(=O)COC(=O)Cn2nc(C)c([N+](=O)[O-])c2C)c([N+](=O)[O-])c1	none
CCOc1ccc(C(=O)NC(C(=O)N2CCC2)C(C)C)cc1 (stereo not given)	none (no result: TPT1 inh, IDE cell inh)
CC(=O)c1c(C)[nH]c(-c2ccccc2)nc1=S	none | Myeloid diff inactive | GFP autofluor inactive
Cc1[nH]c2ccccc2c1C(=O)COC(=O)c1ccc([N+](=O)[O-])s1	none | Myeloid diff inactive | GFP autofluor inactive
CC(OC(=O)c1ccc(NC(=O)CC#N)cc1)C(=O)NC(c1ccccc1)c1ccccc1 (stereo not given)	none (no result: TPT1 inh) | Myeloid diff inactive | GFP autofluor inactive
CCC(CO)Oc1cc(NCc2ccc(Cl)cc2)c2ncn(C(C)C)c2c1 (stereo not given)	none (no result: TPT1 inh) | Myeloid diff inactive | GFP autofluor inactive
CN1CCN(c2ccc(-c3cc(NC=O)c4ncc(-c5ccc(F)c(Cl)c5)n4c3)cc2)CC1	Myeloid diff MLP active (no result: CRFBP-R2 agonist, CRFR2-BP antag, TPT1 inh, IDE act, IDE cell inh) | Myeloid diff inactive | GFP autofluor inactive
Cc1nc2cc(Oc3nc(NCCN(C)C)nc4ccsc34)ccc2s1	Myeloid diff MLP active (no result: CRFBP-R2 agonist, CRFR2-BP antag, TPT1 inh, IDE act, IDE cell inh) | Myeloid diff inactive | GFP autofluor inactive
Nc1ccc(S(=O)(=O)Nc2nccc(/C=C/c3cccc(Br)c3)n2)cc1	Myeloid diff MLP active | Myeloid diff inactive | GFP autofluor inactive
Cc1ccc(C=C2C(Cl)=C(Cl)C(Cl)=C2Cl)cc1	none (no result: IDE act, Myeloid diff MLP)
Cc1ccccc1C(=O)Nc1nnc(S(=O)(=O)N2CCCCCC2)s1	none | Myeloid diff inactive | GFP autofluor inactive
COc1ccc(CN(CCN)C2CC(C)N(C)CC2C)cc1 (stereo not given)	none
CCN1CCN(S(=O)(=O)c2ccc(Cl)c(C(=O)NCc3nc4ccccc4[nH]3)c2)CC1	none (no result: TPT1 inh)

High-throughput results (PubChem BioAssay)
